The values that follow come from PubChem BioAssay AID743047 (Broad Institute, 2013).

Entries with a potency or affinity are not part of this list. The source made the active and inactive calls. How the calls were made is not given here.

This experiment can be described thus: PAX5 activity inhibitors, dose response, selectivity assay for PAX8 inhibitor project, cell-based, plate reader, dry powder samples (AID 743047). The settings on record: cell-based PAX5 selectivity counter-screen; series mostly up to 50 µM. On the technique in general: The purpose of a counterscreen is to sort out artefacts and off-target activity.
Take `N#C[C@H]1N[C@H](CO)[C@@H]1c1ccc(C#Cc2ccccc2F)cc1`: the result was inactive.
Same read-out and setting: the value for `O=C(c1cc(-c2cccs2)on1)N1CCN(C(c2ccccc2)c2ccccc2)CC1` was “inactive”.
For the molecule `CN(C[C@H]1N[C@@H](CO)[C@@H]1c1ccc(C2=CCCC2)cc1)C(=O)c1cccc(F)c1`, the activity change, negative = inhibition was 243% [at 8 µM] (inactive).
As to `CN(C)CCCN(C(=O)CCOc1ccccc1)c1nc2c(F)cccc2s1`, the result was inactive.
Same read-out and setting: the value for `O=C(CCCN1C(=O)/C(=C\c2cccc(Br)c2)SC1=S)Nc1ccccn1` was “inactive”; that for `CC(=O)Nc1ccc(NC(=O)c2nc(S(=O)(=O)Cc3ccccc3)ncc2Cl)cc1` was “inactive”.
Still for that read-out and setting: the value for `O=C(CCS(=O)(=O)c1ccccc1)Nc1nc2ccc(F)cc2s1` was “inactive”; that for `C[C@H]1CN([C@@H](C)CO)C(=O)CCCn2nncc2CO[C@@H]1CN(C)C(=O)Nc1ccc(-c2cccs2)cc1` was “inactive”; that for `COc1cccc2sc(N(CCCN(C)C)C(=O)CCS(=O)(=O)c3ccccc3)nc12` was “inactive”.
The same measure, in the same setting: the value for `O=C(CCCN1C(=O)/C(=C\c2cccc(Br)c2)SC1=S)Nc1cccnc1` was “inactive”; that for `COc1ccc(OC)c2sc(N(CCCN(C)C)C(=O)CCS(=O)(=O)c3ccccc3)nc12` was “inactive”.
Consider `CC(C)(C)c1nnc(NC(=O)CCS(=O)(=O)c2ccccc2)s1`, for which the result was inactive.
Same read-out and setting: the value for `O=C1/C(=C/c2ccccc2F)SC(=S)N1CC(=O)N1CCCCC1c1cccnc1` (stereo not given) was “inactive”; that for `C[C@H](CO)N1C[C@H](C)[C@@H](CN(C)Cc2ccc(-c3ccccc3)cc2)Oc2ccc(NC(=O)C3CC3)cc2CC1=O` was “inactive”.
Same read-out and setting: the value for `COc1ccc(-c2cc(C(F)(F)F)nc(S(=O)(=O)CCCC(=O)Nc3cc(C)on3)n2)cc1OC` was “inactive”.
